# Reference: PubChem BioAssay (Tox21)
# Values without a mark were called inactive. The call rests on the fitted dose curve.
# Target: Muscarinic acetylcholine receptor M1 (Homo sapiens) (UniProt P11229)
# Experiment: Cholinergic receptor muscarinic 1 (CHRM1) small molecule agonists, cell-based qHTS assay (AID 1963589); further: nearly all actives have a fitted effect of over 35% in size
# Details: CHRM1-CHO cells, agonist mode, calcium flux fluorescence; series mostly up to 76.8 µM; activation: at the top concentration
# Procedure, shortened: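 Each compound was tested at 15 concentrations across three independent runs on dye-loaded CHO cells stably expressing human CHRM1, reading intracellular calcium fluorescence kinetically at 1 sec intervals.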
# On the % scale 0 is the no-effect control and ±100 the full control effect.
# Chain of Muscarinic acetylcholine receptor M1 (Homo sapiens) (P11229 whole entry, looked up): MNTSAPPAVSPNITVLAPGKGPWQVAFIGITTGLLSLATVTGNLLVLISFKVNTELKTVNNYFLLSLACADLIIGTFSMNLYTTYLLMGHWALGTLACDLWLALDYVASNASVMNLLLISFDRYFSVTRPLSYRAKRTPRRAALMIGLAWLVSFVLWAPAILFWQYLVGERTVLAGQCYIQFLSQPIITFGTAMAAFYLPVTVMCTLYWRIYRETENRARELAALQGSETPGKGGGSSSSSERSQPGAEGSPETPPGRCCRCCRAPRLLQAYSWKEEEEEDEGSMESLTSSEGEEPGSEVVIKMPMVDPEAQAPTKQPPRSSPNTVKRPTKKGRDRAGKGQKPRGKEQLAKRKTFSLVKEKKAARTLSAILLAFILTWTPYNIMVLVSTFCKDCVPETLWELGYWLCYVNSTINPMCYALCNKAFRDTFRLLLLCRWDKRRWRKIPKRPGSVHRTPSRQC
row,Compound,activation
1,Cc1cc(C)c(N=Nc2c(O)c(S(=O)(=O)O)cc3cc(S(=O)(=O)O)ccc23)cc1C,-0.143% [at 6.97 µM]
2,CC(=O)Nc1c(I)cc(I)c(C(=O)O)c1I,0.0083% [at 35.3 µM]
3,C=COCCOCCOCCOC=C,0.193%
4,CC(=O)[O][Al][O]C(C)=O,1.33%
5,COc1ccc2cc(C=O)ccc2c1,-0.063% [at 35.3 µM]
6,Cc1occc1S,-0.0714%
7,CCCN1CCCC[C@H]1C(=O)Nc1c(C)cccc1C,0.117% [at 35.3 µM]
8,Cc1ccc(NC(=O)N(C)C)cc1NC(=O)N(C)C,-0.945%
9,CCN(CC)CCN,0.0979% [at 35.3 µM]
10,O=[N+]([O-])c1ccccc1Nc1ccccc1,1.68%
11,NC(=O)c1ncn([C@@H]2O[C@H](CO)[C@@H](O)[C@H]2O)c1O,-0.149% [at 35.3 µM]
12,O=C(O)[C@@H]1[C@H]2C[C@H]3c4[nH]c5ccccc5c4CCN3C[C@@H]2CC[C@@H]1O,0.903% [at 35.3 µM]
13,CC1(C)C(C=C(Cl)Cl)C1C(=O)OCc1cccc(Oc2ccccc2)c1 (stereo unspecified),0.0992%
14,O=C(O)c1ccccc1OP(=O)(O)O,0.0481% [at 35.3 µM]
15,CCCCN(CCO)CCO,0.432%
16,COC(OC)C(C)c1ccccc1 (stereo unspecified),-0.304%
17,Nc1cc(=O)[nH]c(N)n1,0.006% [at 35.3 µM]
18,CCOC(OCC)OCC,-0.139%
19,C=CCOC(=O)CCCCCC,0.171%
20,O=C(O)[C@@H](O)[C@H](O)[C@H](O)[C@@H](O)C(=O)O,35.7% [at 35.3 µM]
21,CCCCCCCCCC(C)=O,-0.148%
22,OC/C=C/CO,0.391%
23,Cc1ccc(S(=O)(=O)NC(=O)NC2CCCC2)cc1,-0.0078% [at 35.3 µM]
24,CCCC(=O)c1ccccc1,0.599%
25,NC(=O)c1cccc([N+](=O)[O-])c1,-0.59%
26,COc1c2ccoc2cc2oc(=O)ccc12,-0.999%
